Results filed as inconclusive are left out. Calls of active or inactive are those of the source. Calls come from the whole dose curve; as a rule, active = well fitted inhibition curve with a large enough effect; inconclusive = small, poorly fitted or top-dose-only effect; inactive = flat fitted curve, though single readings scatter. Peptide text beside a SMILES is read from it.
test system: PC49; test: qHTS profiling for inhibitors of Plasmodium falciparum proliferation (AID 504749); note: nearly all actives have a fitted effect of over 60% in size;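 for activity, negative = inhibition: 0% = DMSO vehicle and full inhibition = artemisinin control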; details: P. falciparum in erythrocytes, SYBR Green DNA, 72 h; series mostly up to 12.8 µM; activity, negative = inhibition: at the top concentration
Summary of the method: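 P. falciparum-infected erythrocytes (0.3% parasitemia, 2.5% hematocrit final) were exposed to compounds for 72 h at 37 C in 5% CO2, then lysed with SYBR Green buffer overnight at room temperature; parasite DNA fluorescence was normalized to artemisinin and DMSO controls.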
Potency is the fitted concentration of half-maximal effect.

Structure (SMILES)	activity, negative = inhibition	Potency
CCC(C)C(=O)OC1CCC=C2C=CC(C)C(CCC3CC(O)CC(=O)O3)[C@@H]21 (stereo not given in full)	3.15% [at 28.7 µM] (inactive)	
C[C@]1(c2ccccc2)OC(C(=O)O)=CC1=O	2.31% [at 28.7 µM] (inactive)	
OCC1OC([S-])[C@H](O)C(O)C1O.[Au+] (stereo not given in full)	-4.15% [at 28.7 µM] (inactive)	
COC(=O)N/N=C/C1=C[N+](=O)c2ccccc2[N+]1=O	12% [at 28.7 µM] (inactive)	
CN1CC(=O)N=C1N	-11.4% [at 28.7 µM] (inactive)	
CNC1CC(N)[C@H](O)[C@@H](O[C@@H]2OC(CO)C3OC4(OC(C(N)CO)C(O)C(O)C4O)O[C@@H]3[C@H]2O)C1O (stereo not given in full)	6.77% [at 28.7 µM] (inactive)	
COC1C=CO[C@@]2(C)Oc3c(C)c(O)c4c(O)c(c(C=NN5CCN(C)CC5)c(O)c4c3C2=O)NC(=O)/C(C)=C\C=CC(C)C(O)[C@@H](C)C(O)C(C)[C@H](OC(C)=O)C1C (stereo not given in full)		1410 nM (active)
CC(=O)N[C@@H]1C(O)OC(CO)C(O)C1O (stereo not given in full)	5.17% [at 28.7 µM] (inactive)	
CCC(CCC(C)C1CCC2C3CC=C4CC(O)CC[C@@]4(C)C3CC[C@@]12C)C(C)C (stereo not given in full)	15.4% [at 28.7 µM] (inactive)	
O=C1OC(CO)C(O)C(O)C1O (stereo not given)	1.58% [at 28.7 µM] (inactive)	
COc1ccc(CC(N)C(=O)NC2C(CO)OC(n3cnc4c(N(C)C)ncnc43)C2O)cc1 (stereo not given)		2000 nM (active)
CCCC(=O)O[C@]1(C(=O)CO)CCC2[C@@H]3CCC4=CC(=O)CC[C@]4(C)C3C(O)C[C@]21C (stereo not given in full)	14.4% [at 28.7 µM] (inactive)	
COC(=O)C(Cc1ccccc1)NC(=O)C(N)CC(=O)O (stereo not drawn) (H-Asp-Phe-OMe; configuration not given here)	0.505% [at 28.7 µM] (inactive)	
CC[C@@]12CCCN3CCc4c(n(c5ccccc45)[C@](O)(C(=O)OC)C1)C32 (stereo not given in full)	-2.61% [at 28.7 µM] (inactive)	
CC1(C)SC2C(N3C(=O)C(c4ccccc4)NC3(C)C)C(=O)N2C1C(=O)O (stereo not given)	8.54% [at 28.7 µM] (inactive)	
